As a reminder, the inhibition is the relative decrease from the control value, in per cent.

The values that follow come from ChEMBL document CHEMBL1961873, “Compounds: GSK PKIS; Assays: Nanosyn kinase panel” (2012).

Test [1] addresses Sphingosine kinase 1 (Homo sapiens) (UniProt Q9NYA1). As to conditions: at 1 µM.
In test [2] the target is T1, Sphingosine kinase 2 (Homo sapiens) (UniProt Q9NRA0).
T1 sequence (whole entry): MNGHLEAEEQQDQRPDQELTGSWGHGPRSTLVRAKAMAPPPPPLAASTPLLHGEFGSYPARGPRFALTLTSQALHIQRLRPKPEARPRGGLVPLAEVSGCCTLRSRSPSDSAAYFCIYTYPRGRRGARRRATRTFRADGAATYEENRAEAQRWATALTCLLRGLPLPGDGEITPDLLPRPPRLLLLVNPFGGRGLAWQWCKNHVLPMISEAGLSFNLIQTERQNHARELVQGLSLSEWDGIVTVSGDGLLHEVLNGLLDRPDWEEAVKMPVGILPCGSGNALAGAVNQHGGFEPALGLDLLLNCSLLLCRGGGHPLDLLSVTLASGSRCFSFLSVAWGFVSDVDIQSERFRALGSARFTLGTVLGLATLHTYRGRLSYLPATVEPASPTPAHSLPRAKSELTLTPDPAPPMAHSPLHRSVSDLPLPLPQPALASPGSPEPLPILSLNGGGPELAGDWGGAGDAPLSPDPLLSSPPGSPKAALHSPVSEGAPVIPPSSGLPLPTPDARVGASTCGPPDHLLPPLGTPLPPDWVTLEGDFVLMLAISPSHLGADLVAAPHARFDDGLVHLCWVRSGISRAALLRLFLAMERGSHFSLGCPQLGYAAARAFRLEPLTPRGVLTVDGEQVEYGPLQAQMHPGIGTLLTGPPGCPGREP
As to conditions: at 0.1 µM.

Test [3] deals with T1, Sphingosine kinase 2 (Homo sapiens). Particulars: at 1 µM.
Test [4] addresses Casein kinase II subunit alpha (Homo sapiens) (UniProt P68400). Particulars: at 0.1 µM.
Test [5] has the same target. As to conditions: at 1 µM.
In test [6] the target is T2, Inhibitor of nuclear factor kappa-B kinase subunit alpha (Homo sapiens) (UniProt O15111).
T2 sequence (whole entry): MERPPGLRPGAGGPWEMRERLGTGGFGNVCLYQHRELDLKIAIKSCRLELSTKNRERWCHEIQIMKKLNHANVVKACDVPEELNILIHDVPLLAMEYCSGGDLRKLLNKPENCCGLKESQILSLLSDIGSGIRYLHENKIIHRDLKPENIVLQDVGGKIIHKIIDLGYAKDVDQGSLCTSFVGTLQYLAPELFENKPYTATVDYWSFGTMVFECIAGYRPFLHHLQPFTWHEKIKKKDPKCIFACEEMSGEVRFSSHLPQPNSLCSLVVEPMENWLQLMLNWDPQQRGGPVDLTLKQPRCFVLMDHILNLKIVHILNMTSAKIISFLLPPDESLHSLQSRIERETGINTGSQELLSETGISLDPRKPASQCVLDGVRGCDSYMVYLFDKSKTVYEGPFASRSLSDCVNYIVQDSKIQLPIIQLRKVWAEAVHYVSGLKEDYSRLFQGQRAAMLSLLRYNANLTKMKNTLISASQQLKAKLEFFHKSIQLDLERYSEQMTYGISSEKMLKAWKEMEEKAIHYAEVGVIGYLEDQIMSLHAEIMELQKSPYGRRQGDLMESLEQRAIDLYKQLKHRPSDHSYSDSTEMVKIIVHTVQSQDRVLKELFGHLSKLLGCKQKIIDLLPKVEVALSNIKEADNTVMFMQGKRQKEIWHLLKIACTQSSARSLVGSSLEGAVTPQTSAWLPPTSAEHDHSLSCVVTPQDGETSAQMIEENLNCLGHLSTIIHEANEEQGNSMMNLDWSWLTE
Particulars: at 0.1 µM.

Test [7] concerns the target T2, Inhibitor of nuclear factor kappa-B kinase subunit alpha (Homo sapiens). Particulars: at 1 µM.
In test [8] the target is T3, Inhibitor of nuclear factor kappa-B kinase subunit beta (Homo sapiens) (UniProt O14920).
T3 sequence (whole entry): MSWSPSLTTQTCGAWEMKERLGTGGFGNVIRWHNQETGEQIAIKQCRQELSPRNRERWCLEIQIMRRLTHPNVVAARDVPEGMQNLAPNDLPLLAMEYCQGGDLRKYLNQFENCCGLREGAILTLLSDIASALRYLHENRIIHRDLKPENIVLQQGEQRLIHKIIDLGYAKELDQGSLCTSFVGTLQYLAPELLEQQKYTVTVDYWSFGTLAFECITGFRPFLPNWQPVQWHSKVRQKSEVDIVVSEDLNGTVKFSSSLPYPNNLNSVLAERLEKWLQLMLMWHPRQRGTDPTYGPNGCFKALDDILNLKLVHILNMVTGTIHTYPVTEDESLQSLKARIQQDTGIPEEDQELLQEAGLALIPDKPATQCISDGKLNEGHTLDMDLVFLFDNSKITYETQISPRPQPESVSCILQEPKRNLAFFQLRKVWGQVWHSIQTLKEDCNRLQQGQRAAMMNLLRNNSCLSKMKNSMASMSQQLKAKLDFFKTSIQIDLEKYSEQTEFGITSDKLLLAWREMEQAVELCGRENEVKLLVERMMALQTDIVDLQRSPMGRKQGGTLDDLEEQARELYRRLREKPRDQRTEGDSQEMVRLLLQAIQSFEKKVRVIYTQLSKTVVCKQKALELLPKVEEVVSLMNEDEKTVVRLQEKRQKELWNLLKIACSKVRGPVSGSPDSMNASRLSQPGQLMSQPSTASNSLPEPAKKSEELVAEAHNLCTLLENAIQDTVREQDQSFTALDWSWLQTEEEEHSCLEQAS
As to conditions: at 0.1 µM.

Test [9] concerns the target T3, Inhibitor of nuclear factor kappa-B kinase subunit beta (Homo sapiens). Particulars: at 1 µM.
For test [10], the target named is T4, Inhibitor of nuclear factor kappa-B kinase subunit epsilon (Homo sapiens) (UniProt Q14164).
T4 sequence (whole entry): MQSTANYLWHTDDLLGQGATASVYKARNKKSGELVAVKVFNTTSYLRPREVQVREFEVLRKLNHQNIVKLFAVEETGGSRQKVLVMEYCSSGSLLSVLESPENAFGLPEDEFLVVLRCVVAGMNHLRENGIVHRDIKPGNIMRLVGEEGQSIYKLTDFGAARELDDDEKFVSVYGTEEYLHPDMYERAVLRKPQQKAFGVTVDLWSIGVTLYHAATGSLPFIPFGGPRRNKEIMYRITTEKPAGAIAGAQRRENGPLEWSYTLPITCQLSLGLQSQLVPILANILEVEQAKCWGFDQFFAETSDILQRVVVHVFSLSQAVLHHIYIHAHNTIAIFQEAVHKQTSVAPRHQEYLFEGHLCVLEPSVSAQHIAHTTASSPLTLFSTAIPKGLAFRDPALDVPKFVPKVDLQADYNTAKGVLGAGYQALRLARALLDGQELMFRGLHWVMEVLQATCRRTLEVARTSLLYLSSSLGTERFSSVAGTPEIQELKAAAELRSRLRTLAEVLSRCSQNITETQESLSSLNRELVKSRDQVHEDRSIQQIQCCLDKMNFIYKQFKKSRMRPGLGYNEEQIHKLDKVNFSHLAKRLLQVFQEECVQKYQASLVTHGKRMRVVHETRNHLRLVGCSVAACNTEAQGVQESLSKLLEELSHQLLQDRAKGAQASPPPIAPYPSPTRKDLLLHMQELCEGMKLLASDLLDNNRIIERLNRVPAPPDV
Particulars: at 0.1 µM.

The target in test [11] is T4, Inhibitor of nuclear factor kappa-B kinase subunit epsilon (Homo sapiens). As to conditions: at 1 µM.
Test [12] concerns the target T5, Serine/threonine-protein kinase Nek1 (Homo sapiens) (UniProt Q96PY6).
T5 sequence (whole entry): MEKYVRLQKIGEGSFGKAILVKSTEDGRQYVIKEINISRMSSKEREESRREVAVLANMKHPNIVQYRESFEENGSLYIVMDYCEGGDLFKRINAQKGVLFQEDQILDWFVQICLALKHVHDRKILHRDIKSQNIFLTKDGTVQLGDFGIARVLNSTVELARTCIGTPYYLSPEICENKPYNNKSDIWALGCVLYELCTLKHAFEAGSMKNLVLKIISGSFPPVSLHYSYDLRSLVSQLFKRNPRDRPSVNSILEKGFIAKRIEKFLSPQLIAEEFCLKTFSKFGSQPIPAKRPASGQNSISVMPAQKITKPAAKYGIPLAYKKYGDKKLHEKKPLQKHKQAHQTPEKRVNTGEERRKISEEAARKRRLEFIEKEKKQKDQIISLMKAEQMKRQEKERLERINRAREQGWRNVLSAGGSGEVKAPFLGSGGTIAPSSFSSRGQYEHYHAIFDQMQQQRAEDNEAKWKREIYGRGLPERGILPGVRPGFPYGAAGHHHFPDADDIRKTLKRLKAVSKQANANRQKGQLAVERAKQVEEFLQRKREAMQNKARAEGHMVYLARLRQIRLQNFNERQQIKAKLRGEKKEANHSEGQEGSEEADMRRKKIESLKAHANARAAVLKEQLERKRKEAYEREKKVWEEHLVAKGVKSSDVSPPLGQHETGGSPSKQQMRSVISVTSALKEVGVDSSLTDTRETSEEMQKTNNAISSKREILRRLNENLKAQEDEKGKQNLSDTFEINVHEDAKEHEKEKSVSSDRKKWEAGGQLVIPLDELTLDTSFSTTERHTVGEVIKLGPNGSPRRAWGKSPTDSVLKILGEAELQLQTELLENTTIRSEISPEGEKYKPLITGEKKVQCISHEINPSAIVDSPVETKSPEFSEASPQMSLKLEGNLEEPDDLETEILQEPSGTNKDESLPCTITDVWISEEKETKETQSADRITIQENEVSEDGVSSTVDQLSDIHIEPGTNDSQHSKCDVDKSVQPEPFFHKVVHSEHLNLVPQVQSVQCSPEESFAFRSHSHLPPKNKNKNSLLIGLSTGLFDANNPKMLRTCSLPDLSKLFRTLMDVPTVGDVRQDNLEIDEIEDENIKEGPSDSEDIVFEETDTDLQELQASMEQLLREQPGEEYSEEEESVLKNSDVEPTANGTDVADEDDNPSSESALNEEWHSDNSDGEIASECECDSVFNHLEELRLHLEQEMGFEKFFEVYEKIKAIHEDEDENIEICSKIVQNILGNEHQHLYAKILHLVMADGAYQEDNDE
Particulars: at 0.1 µM.

Test [13] deals with T5, Serine/threonine-protein kinase Nek1 (Homo sapiens). Particulars: at 1 µM.
The target in test [14] is T6, Serine/threonine-protein kinase Nek2 (Homo sapiens) (UniProt P51955).
T6 sequence (whole entry): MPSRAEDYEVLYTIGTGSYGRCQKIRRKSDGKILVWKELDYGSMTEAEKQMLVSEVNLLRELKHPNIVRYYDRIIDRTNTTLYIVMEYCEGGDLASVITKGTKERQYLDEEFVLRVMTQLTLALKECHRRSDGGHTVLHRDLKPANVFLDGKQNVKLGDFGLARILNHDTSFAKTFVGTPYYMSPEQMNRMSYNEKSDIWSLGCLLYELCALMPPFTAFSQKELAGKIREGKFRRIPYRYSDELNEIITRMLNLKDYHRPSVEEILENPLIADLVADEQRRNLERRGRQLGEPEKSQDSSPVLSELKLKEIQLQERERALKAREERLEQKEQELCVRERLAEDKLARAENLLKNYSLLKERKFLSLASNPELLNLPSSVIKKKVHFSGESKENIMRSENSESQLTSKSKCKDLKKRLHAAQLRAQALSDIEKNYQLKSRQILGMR
As to conditions: at 0.1 µM.

The target in test [15] is T6, Serine/threonine-protein kinase Nek2 (Homo sapiens). Particulars: at 1 µM.
Test [16] concerns the target Serine/threonine-protein kinase Nek6 (Homo sapiens) (UniProt Q9HC98). Particulars: at 0.1 µM.
Test [17] has the same target. Particulars: at 1 µM.
The target in test [18] is Serine/threonine-protein kinase Nek7 (Homo sapiens) (UniProt Q8TDX7). Particulars: at 0.1 µM.
Chain of Serine/threonine-protein kinase Nek7 (Homo sapiens) (Q8TDX7 whole entry, looked up): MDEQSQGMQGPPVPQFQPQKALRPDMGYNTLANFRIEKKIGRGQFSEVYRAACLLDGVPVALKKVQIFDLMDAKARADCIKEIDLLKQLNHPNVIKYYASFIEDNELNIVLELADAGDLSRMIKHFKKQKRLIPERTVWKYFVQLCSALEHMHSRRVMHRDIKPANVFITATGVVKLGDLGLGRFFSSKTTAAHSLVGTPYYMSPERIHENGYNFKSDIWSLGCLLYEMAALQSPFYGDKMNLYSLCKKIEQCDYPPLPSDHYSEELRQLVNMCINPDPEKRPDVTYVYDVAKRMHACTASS
The target is the same in test [19]. Particulars: at 1 µM.
The target in test [20] is T7, Serine/threonine-protein kinase Nek9 (Homo sapiens) (UniProt Q8TD19).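 Note: reported value is the mean percent inhibition of NEK9.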
T7 sequence (whole entry): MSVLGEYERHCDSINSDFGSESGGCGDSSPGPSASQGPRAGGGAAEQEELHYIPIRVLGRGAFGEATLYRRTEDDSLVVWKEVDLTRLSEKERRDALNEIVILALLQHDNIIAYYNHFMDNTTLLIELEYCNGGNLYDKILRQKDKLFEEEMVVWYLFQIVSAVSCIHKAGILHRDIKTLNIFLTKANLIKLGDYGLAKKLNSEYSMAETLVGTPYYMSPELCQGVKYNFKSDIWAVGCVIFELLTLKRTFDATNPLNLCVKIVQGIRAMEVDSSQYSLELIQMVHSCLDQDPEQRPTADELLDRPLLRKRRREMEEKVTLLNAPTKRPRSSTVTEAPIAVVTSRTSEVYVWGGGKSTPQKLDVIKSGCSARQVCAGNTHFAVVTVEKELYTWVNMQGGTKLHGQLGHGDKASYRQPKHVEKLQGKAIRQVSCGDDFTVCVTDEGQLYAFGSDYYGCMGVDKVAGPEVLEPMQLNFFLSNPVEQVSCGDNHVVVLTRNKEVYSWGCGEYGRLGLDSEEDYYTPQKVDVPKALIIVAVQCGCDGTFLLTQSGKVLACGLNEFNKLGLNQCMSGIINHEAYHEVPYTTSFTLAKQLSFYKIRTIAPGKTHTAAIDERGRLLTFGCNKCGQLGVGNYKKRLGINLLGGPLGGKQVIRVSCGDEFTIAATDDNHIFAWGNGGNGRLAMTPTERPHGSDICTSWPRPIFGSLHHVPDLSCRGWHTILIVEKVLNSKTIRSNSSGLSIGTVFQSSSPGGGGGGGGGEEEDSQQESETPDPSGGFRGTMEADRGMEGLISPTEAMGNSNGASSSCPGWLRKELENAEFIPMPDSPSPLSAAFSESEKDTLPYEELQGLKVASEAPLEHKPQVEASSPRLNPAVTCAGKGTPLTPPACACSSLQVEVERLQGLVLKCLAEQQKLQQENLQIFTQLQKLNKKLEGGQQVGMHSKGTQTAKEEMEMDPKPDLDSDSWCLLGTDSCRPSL
Particulars: at 0.1 µM.

Chain of Casein kinase II subunit alpha (Homo sapiens) (P68400 whole entry, looked up): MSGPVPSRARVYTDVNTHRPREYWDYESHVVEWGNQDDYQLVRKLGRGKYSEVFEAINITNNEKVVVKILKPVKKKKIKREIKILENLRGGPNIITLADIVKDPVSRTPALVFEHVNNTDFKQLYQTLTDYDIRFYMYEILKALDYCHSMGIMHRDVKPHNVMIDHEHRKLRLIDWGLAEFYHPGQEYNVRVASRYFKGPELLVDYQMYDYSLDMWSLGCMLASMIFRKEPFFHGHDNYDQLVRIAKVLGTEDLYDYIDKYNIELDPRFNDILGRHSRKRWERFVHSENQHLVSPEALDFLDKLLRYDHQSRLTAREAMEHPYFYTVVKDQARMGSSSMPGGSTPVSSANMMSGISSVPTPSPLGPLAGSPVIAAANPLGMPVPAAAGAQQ
Chain of Serine/threonine-protein kinase Nek6 (Homo sapiens) (Q9HC98 whole entry): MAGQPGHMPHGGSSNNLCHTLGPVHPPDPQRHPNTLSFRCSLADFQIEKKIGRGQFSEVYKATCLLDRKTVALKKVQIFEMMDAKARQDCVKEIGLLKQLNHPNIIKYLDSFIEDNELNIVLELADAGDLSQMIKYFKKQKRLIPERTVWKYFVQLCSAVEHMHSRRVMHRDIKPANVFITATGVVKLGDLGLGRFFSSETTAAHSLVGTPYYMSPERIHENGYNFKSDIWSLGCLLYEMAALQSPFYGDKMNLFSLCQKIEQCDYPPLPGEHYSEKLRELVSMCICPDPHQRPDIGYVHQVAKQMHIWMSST
Chain of Sphingosine kinase 1 (Homo sapiens) (Q9NYA1 whole entry): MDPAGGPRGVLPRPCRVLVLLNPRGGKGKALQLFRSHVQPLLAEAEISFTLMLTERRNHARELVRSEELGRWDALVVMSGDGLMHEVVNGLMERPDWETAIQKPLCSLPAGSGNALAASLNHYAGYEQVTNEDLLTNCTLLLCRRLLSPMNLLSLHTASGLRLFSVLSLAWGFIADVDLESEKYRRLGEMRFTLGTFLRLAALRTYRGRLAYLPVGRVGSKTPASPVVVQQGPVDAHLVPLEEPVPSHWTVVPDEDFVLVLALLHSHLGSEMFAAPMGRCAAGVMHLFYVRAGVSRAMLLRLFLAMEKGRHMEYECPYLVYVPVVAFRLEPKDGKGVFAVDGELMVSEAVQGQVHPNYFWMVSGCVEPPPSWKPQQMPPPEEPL

Consider `O=C(O[C@H]1CN[C@H](C#Cc2cc3ncnc(Nc4ccc(OCc5cccc(F)c5)c(Cl)c4)c3s2)C1)N1CCOCC1`, for which the inhibition in [1] is -2.17%; in [2] it was 0.46%; in [3], -2.18%; in test [4] it was 4.85%; in [5] it was 11.5%; in test [6], 6.35%. Moreover, the inhibition stood at 6.72% in test [7]; 8.43% in test [8]; 11.1% in test [9]; 8.36% in test [10]; 9.71% in test [11]; 3.33% in test [12]. Also, the inhibition is 4.01% in test [13]; 6.18% in test [14]; 8.23% in test [15]; 1.15% in [16]; 2.74% in test [17]; 4.68% in [18]. Also, the inhibition came to 3.68% in [19] and 5.79% in test [20].
